From PubChem BioAssay (EPA / NIEHS) come the findings set out here.

Active and inactive are the calls of the source. The calls were made as follows: active = hit-call score of the fitted dose curve at least 0.9, where 1 is the maximum; inactive = score below 0.9.

Read-out in the assay: Thrombomodulin, THBD (gene 7056)
In words: BSK_CASM3C_Thrombomodulin: BioMAP Diversity Plus: CASM3C Assay for Thrombomodulin Biomarker Activity (AID 2283051).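 Also: thrombomodulin protein level measured by ELISA 24 h after dosing.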 Particulars: primary human coronary artery smooth muscle cells; actives raise or lower the signal.
For the compound `CN(C)C(=O)Nc1cccc(C(F)(F)F)c1`, the outcome was inactive. On the same count and under the same terms, the entry for `COP(=O)(NC(C)=O)SC` (stereo not drawn) is “inactive”. Still for that read-out and setting: the entry for `CN(C)NC(=O)CCC(=O)O` is “inactive”. The AC50 is the concentration at which the activity in the assay is half-maximal. With `C[Si](Cn1cncn1)(c1ccc(F)cc1)c1ccc(F)cc1`, the AC50 was 7.8 µM (active). The same measure, in the same setting: the figure for `CCCOCC(=Nc1ccc(Cl)cc1C(F)(F)F)n1ccnc1` is 20.9 µM (active).

`CC1=NNC(=O)N(/N=C/c2cccnc2)C1`: the outcome was inactive. The same measure, in the same setting: the entry for `C#CCC1=C(C)C(OC(=O)C2C(C=C(C)C)C2(C)C)CC1=O` (stereo not drawn) is “inactive”; for `COP(=O)(OC)C(O)C(Cl)(Cl)Cl` (stereo not drawn) it is “inactive”. With `COP(=O)(OC)SCn1c(=O)oc2cc(Cl)cnc21`, the AC50 was 5.31 µM (active).

Regarding `CCOP(=S)(Oc1cnc(C(C)(C)C)nc1)OC(C)C` (stereo not drawn), the concentration at half-maximal activity (AC50) was 20 µM (active). For the compound `CNC(=O)ON=C(SC)C(=O)N(C)C`, the outcome was inactive.

For `CCOP(=S)(OCC)SCCSCC`, the outcome was inactive. Still for that read-out and setting: the entry for `CNc1cnn(-c2cccc(C(F)(F)F)c2)c(=O)c1Cl` is “inactive”; for `CC1(C(=O)Nc2ccc(O)c(Cl)c2Cl)CCCCC1` it is “inactive”; for `CN1COCN(Cc2cnc(Cl)s2)C1=N[N+](=O)[O-]` it is “inactive”. As to `CCCCSP(=O)(SCCCC)SCCCC`, the AC50 is 20 µM (active). For `CC(C1CC1)C(O)(Cn1cncn1)c1ccc(Cl)cc1` (stereo not drawn), the result was inactive. Same read-out and setting: next, `CC[C@H](C)[C@H]1O[C@]2(C=C[C@@H]1C)C[C@@H]1C[C@@H](C/C=C(\C)[C@@H](O[C@H]3C[C@H](OC)[C@@H](O[C@H]4C[C@H](OC)[C@@H](NC)[C@H](C)O4)[C@H](C)O3)[C@@H](C)/C=C/C=C3\CO[C@@H]4[C@H](O)C(C)=C[C@@H](C(=O)O1)[C@]34O)O2`: “inactive”.
